# Rows were chosen to be rich in hits. Some 2.9% of all compounds tested hit in one or more screens of this group.
# PAFAH1B3 inh: inhibitors of human PAFAH1B3; recombinant PAFAH1B3, FP-rhodamine probe, fluorescence polarization; Q15102; 340,000 tested, 0.28% active; inhibition, % at 3.39 µM;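 active = inhibition above the screen-wide average of all tested compounds plus 3 SD, cut at about 25% in these data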;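 note: 0% = enzyme with DMSO only and 100% = wells lacking PAFAH1B3 protein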
# PAFAH1B2 inh: PAFAH1B2 (human) inhibition; 340,000 tested, 1.2% active; P68402; inhibition, % at 3.39 µM; AID 492953; recombinant PAFAH1B2, FP-rhodamine activity probe, fluorescence polarization;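 active = inhibition above the mean of all tested compounds plus 3 SD, cut at about 24% in these data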;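 note: 0% = enzyme with DMSO and 100% = wells lacking PAFAH1B2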
# Target sequence (P68402 whole entry, looked up): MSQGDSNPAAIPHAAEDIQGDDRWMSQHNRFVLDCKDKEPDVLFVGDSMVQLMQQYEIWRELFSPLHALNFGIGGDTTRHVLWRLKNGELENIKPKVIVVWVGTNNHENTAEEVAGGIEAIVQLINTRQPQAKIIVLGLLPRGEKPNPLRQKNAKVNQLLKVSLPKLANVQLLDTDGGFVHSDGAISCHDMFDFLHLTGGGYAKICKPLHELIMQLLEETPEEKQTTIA
# Fam108B counter: blocks mouse Fam108B hydrolase in RBBP9 counter-screen; AID 1947; 300,000 tested, 0.33% active; recombinant Fam108B, FP-Rh probe fluorescence polarization; inhibition, % at 9.51 µM;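 active = inhibition above the screen mean inhibition plus 3 SD, computed separately per campaign, cut at about 18% in these data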;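 note: inhibitors lower polarization as less probe binds the enzyme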
# pPAFAH FP inh: pPAFAH (human) enzyme inhibition | Q13093 | recombinant pPAFAH, FP-rhodamine probe fluorescence polarization | inhibition, % at 3.39 µM | 330,000 tested, 1.5% active;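 active = inhibition above the mean inhibition across the screen plus 3 SD, cut at about 25% in these data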;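 note: inhibitors block binding of the rhodamine activity-based probe so polarization drops; 0% = enzyme with DMSO and 100% = wells lacking pPAFAH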
# Target sequence (Q13093 whole entry, looked up): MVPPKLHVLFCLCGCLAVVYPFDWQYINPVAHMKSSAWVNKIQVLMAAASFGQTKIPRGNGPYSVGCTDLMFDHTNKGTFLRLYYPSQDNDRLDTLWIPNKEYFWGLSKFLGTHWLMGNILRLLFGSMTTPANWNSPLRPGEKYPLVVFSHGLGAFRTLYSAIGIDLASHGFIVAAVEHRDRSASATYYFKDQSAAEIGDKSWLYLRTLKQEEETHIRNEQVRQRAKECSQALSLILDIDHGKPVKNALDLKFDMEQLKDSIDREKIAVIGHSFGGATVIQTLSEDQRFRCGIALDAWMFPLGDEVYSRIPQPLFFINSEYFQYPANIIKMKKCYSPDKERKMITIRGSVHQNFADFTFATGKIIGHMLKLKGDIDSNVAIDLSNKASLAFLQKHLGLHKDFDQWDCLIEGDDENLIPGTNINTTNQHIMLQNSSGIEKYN
# PME-1 primary: PME-1 (human) inhibition | recombinant PME-1, FP-Rh probe fluorescence polarization | inhibition, % at 5.9 µM | 320,000 tested, 0.53% active;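 active = inhibition above the campaign mean of all compounds plus 3 SD, cut at about 26% in these data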;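 note: competitive labeling of PME-1 active site by serine hydrolase directed probe; 0% = PME-1 with DMSO and 100% = wells lacking PME-1 enzyme; inhibitors block probe labeling so polarization falls and inhibition rises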
# PAFAH2 FP inh: PAFAH2 (human) inhibition | inhibition, % at 3.39 µM | recombinant PAFAH2, FP-rhodamine activity probe, fluorescence polarization | 340,000 tested, 0.99% active | Q99487;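 active = inhibition above the mean over all tested compounds plus 3 SD, cut at about 30% in these data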;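 note: inhibitors block probe labeling of enzyme so polarization drops; 0% = enzyme with DMSO and 100% = wells lacking PAFAH2 protein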
# PAFAH2 confirm: PAFAH2 (human) inhibition, confirmed | recombinant PAFAH2, FP-rhodamine activity probe, fluorescence polarization | inhibition, % at 3.39 µM | AID 493030 | shares compounds with PAFAH2 FP inh | 2,300 tested, 65% active;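 active = mean inhibition over three repeats above a set limit taken from the earlier primary screen, cut at about 30% in these data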;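 note: inhibitor blocks binding of rhodamine activity probe so polarization falls; 0% = enzyme with DMSO and 100% = wells lacking PAFAH2 protein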
# * = called active by the depositor; . = not tested or not shown.
SMILES,PAFAH1B3 inh,PAFAH1B2 inh,Fam108B counter,pPAFAH FP inh,PME-1 primary,PAFAH2 FP inh,PAFAH2 confirm
O=c1cc(C(F)(F)F)nc(SCc2cccc3ccccc23)[nH]1,3.2,9.3,1.9,3.4,-12.5,50.9*,30.9*
Cc1ccc(SCCNC(=O)c2ccc(C)c([N+](=O)[O-])c2)cc1,4.7,21.9,1.2,5.1,-1.3,0.7,.
Cc1ccc(C(=O)CSc2nc(-c3ccccc3)ccc2C#N)cc1,-0.9,1.4,1.8,-2.7,0.7,3.7,.
CCN(CC)c1ccc(S(=O)(=O)N2CCOCC2)cc1NC(=O)COC(=O)/C=C/c1ccc(C)o1,1.8,-1.1,-3.3,18.6,22.1,38.1*,40.1*
OCC[C@H]1C[C@H](O)[C@@H](O)[C@@]2(OCc3ccccc32)O1,-2.4,0.0,5.5,5.2,6.5,2.9,.
Nc1cc(C(=O)OCC(=O)NCCC2=CCCCC2)ccc1Cl,-4.7,3.1,.,15.6,.,52.5*,38.5*
C=CCn1c(N)cc(=O)nc1SCC(=O)Nc1ccc(C(=O)OCC)cc1,-5.1,5.5,-2.1,4.4,-0.5,-5.0,.
COc1ccc(/C=C/C(=O)OCC(=O)NCc2ccco2)cc1OC,6.9,-0.5,0.7,4.8,-0.9,48.8*,38.5*
Cc1cccc(C(=O)O/N=C(\N)Cc2ccc([N+](=O)[O-])cc2)c1,5.4,0.2,6.5,15.2,5.9,37.3*,29.6
O=C(c1ccc(Cl)cc1)N1CCC(C(=O)N2CCN(c3ncccn3)CC2)CC1,10.5,0.7,.,2.0,0.5,6.9,.
O=C(COC(=O)c1ccccc1)NCCC1=CCCCC1,0.1,1.5,4.2,9.2,4.1,34.9*,30.6*
CC1=C(CC[C@@H](C)CO)OC2CC3C4CCC5CC(O)CCC5(C)C4CC(=O)C3(C)C12 (stereo partly specified),3.8,4.6,-1.1,5.2,-17.0,11.5,.
Cc1cc(C)c(S(=O)(=O)N2CCN(C(=O)N3CCOCC3)CC2)c(C)c1,6.2,6.8,3.1,-1.2,2.2,28.2,.
CC1CC1C(=O)OCC(=O)NCc1ccccc1 (stereo unspecified),0.8,0.2,.,2.3,.,35.6*,25.4
O=C(COC(=O)c1cc(S(=O)(=O)N2CCCC2)ccc1O)Nc1ccc(F)cc1F,-0.2,8.2,.,0.3,.,42.3*,20.7
CC(C)=CCc1c(O)cc2c(c1O)C(=O)CC(c1ccccc1)O2 (stereo unspecified),0.2,4.4,3.4,3.3,-5.9,-8.1,.
COc1cc2c(C#N)c(N3CCN(C)CC3)nc(N)c2c(N)n1,3.1,2.1,-0.1,6.0,12.1,-5.3,.
O=C(O)c1ccc(-c2nc(-c3ccccc3)c(-c3cccs3)[nH]2)cc1,7.6,5.9,4.1,12.9,10.8,8.2,.
CC(=O)N1CCN(C(=O)CCc2cc(C(C)(C)C)c(O)c(C(C)(C)C)c2)CC1,0.3,-6.4,1.3,-3.3,7.6,-2.6,.
COc1ccc(C(C)=O)cc1CC(=O)Nc1cccc(S(=O)(=O)N2CCOCC2)c1,-0.2,-1.3,.,4.0,-6.7,-4.7,.
O=C1Nc2cccnc2N(C(=O)CCl)c2ccccc21,-1.1,6.1,0.6,-1.0,2.9,-1.3,.
CCOC(=O)C1CCCN(S(=O)(=O)c2ccc3c4c2CC(=O)N4CC(C)S3)C1 (stereo unspecified),3.5,-2.7,1.0,15.6,6.1,34.7*,17.7
O=C(NCC1CCCO1)c1ccc(COc2ccccc2)o1 (stereo unspecified),6.7,7.3,0.5,0.4,1.1,1.0,.
O=C(COC(=O)c1cccc(S(=O)(=O)N2CCc3ccccc32)c1)NCc1ccco1,8.2,5.1,-2.4,12.5,1.4,33.0*,20.0
Cc1ccc(NC(=O)COC(=O)c2cccc(N3C(=O)c4ccccc4C3=O)c2)cc1,1.8,3.1,-3.9,10.6,2.8,38.1*,26.8
SMILES,PAFAH1B3 inh,PAFAH1B2 inh,Fam108B counter,pPAFAH FP inh,PME-1 primary,PAFAH2 FP inh,PAFAH2 confirm
CCCn1c(N)c(N(CCOC)C(=O)c2cccc(C(F)(F)F)c2)c(=O)[nH]c1=O,7.4,6.6,3.0,2.6,0.3,0.5,.
CCOc1ccccc1C(=O)N/N=C/c1coc2ccc(C)cc2c1=O,8.5,3.4,.,.,.,20.0,.
CC(=O)Nc1ccc(C(=O)OCC(=O)NC2CCCCCCC2)cc1,16.1,8.2,5.5,-10.1,5.6,79.0*,74.7*
Cc1cccc(C(=O)O/N=C(\N)Cc2cccc3ccccc23)c1,-1.8,5.4,0.0,6.7,0.5,75.3*,73.7*
Cc1ccccc1C(=O)O/N=C1\CCS(=O)(=O)c2sccc21,-9.0,12.0,-6.1,7.0,24.7,68.3*,68.2*
CNC(=S)NNc1nc(C)cc(C)n1,2.3,-0.9,0.9,-0.4,-8.4,-2.5,.
CC1=C(C#N)c2nc(N)c(C#N)c(C)c2/C1=C\c1ccc(-c2ccccc2C(=O)O)o1,21.8,13.7,.,.,.,31.6*,20.1
CCN1CCN(CCC(=O)Nc2cccc(C)c2)CC1,0.8,-0.2,4.8,7.5,3.9,-3.7,.
COc1ccc(NC(=O)COC(=O)c2cccc(S(=O)(=O)N(C)C)c2)cc1,5.5,7.9,.,.,.,41.4*,25.5
CCN(C(=O)COC(=O)c1cc(-c2ccc(C)o2)nc2ccccc12)C1CCS(=O)(=O)C1 (stereo unspecified),-2.8,-1.5,-0.1,4.7,5.3,45.5*,-0.4
CC12CCC(C(=O)N(CSC(=S)N/N=C\c3ccccc3O)C1=O)C2(C)C (stereo unspecified),4.9,11.0,3.1,4.9,-0.7,38.5*,25.0
O=C1c2nc3ccccn3c2C(=O)N1Cc1ccccc1,-1.4,-5.9,-0.9,4.2,-6.0,38.3*,26.6
CCOC(=O)c1sc(N2C(=O)C(O)=C(C(=O)c3ccco3)C2c2cccc([N+](=O)[O-])c2)nc1C (stereo unspecified),6.2,-2.5,-3.5,11.6,-20.9,41.8*,30.1*
CCN(C(=O)c1ccc2c(c1)OCO2)C12CC3CC(CC(C3)C1)C2,5.4,10.6,.,7.2,.,40.4*,34.5*
O=C(Nc1cccc(/C=C/c2ccccn2)c1)c1cc(Cl)ccn1,-1.5,0.1,-4.1,6.5,-3.1,1.6,.
COc1cc(OC)cc(-c2nc3ccccc3c(=O)o2)c1,-0.6,1.4,-2.9,6.1,2.0,54.5*,67.9*
CC(=O)NC(=S)Nc1ccc(NC(=S)NC(=O)/C=C/c2ccco2)cc1,-9.7,-7.0,-6.5,-3.2,-5.9,-20.6,.
COC(=O)c1ccc(/C=C/C(=O)OCC(=O)NCc2cccs2)cc1,5.7,4.6,.,1.0,.,10.7,.
Cc1noc(C)c1COc1ccc(C(=O)OCC(=O)Nc2cccc(S(=O)(=O)N3CCOCC3)c2)cc1,-0.9,0.7,-8.0,7.8,-0.6,72.2*,64.5*
CCOc1ccccc1N1CCN(C(=S)Nc2ccc(S(=O)(=O)Nc3ncccn3)cc2)CC1,8.4,-1.1,1.2,7.3,1.7,8.7,.
COc1cccc(/C=C/C(=O)OCC(=O)NCC2CCCCC2)c1OC,4.5,-0.5,.,8.1,-5.5,79.5*,79.0*
O=C(O)CCc1[nH]c2ccccc2c1Sc1ccccc1,3.8,9.9,-1.8,9.6,2.9,31.1*,25.4
CCCCn1c(N)c(N(CC(C)C)C(=O)CCCc2cccs2)c(=O)[nH]c1=O,2.2,-0.4,6.8,0.8,1.4,3.5,.

# High-throughput results deposited in PubChem by The Scripps Research Institute Molecular Screening Center.
